In publication PMC7862700, “An all-to-all approach to the identification of sequence-specific readers for epigenetic DNA modifications on cytosine”:

Experiments:
Experiment in all cases: DAPPL (digital affinity profiling via proximity ligation, sequencing); 10 mM Tris-HCl pH 7.5, 50 mM NaCl, 1 mM DTT, 4% glycerol, room temperature, 30 min; GST-TFs on glutathione beads, 16-mer random dsDNA library, 0.1% formaldehyde crosslink after washing; high values mean tight binding
Settings in all cases: protein: recombinant; tags: N-terminal GST; dsDNA, one strand shown
ELK1 = target: T1, ELK1 (Homo sapiens, UniProt P19419 1-428)
T1 sequence: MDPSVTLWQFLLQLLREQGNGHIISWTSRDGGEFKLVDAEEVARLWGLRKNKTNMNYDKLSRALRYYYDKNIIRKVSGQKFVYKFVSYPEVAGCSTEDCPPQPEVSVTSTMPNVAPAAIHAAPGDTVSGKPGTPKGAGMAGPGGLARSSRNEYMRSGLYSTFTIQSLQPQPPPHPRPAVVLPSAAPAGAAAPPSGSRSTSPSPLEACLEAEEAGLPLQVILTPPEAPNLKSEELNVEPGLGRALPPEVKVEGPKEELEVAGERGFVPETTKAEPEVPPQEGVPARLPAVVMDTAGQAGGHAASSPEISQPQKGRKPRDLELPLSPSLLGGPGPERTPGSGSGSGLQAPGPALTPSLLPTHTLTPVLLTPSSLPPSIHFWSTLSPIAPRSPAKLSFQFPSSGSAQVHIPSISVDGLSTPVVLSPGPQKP
Summary of the method: (§1)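 The binding signal reported is, for every hexamer, its read frequency for a factor over its read frequency for the tag-only sample. Reads came from pools of yeast-expressed, GST-fused human transcription factors on glutathione beads, barcoded with DNA and mixed with that sample, which were incubated with 200 nmole of a random double-stranded 16-mer DNA library in Tris/NaCl/DTT/glycerol buffer at room temperature for 30 min. After washing, the pools were crosslinked with 0.1% formaldehyde, proximity-ligated with BsaI/T4 ligase for 1 h at 37 °C, PCR-amplified and sequenced on an Illumina NextSeq500.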

GABPA = target: T2, GABPA (Homo sapiens, UniProt Q06546 1-454)
T2 sequence: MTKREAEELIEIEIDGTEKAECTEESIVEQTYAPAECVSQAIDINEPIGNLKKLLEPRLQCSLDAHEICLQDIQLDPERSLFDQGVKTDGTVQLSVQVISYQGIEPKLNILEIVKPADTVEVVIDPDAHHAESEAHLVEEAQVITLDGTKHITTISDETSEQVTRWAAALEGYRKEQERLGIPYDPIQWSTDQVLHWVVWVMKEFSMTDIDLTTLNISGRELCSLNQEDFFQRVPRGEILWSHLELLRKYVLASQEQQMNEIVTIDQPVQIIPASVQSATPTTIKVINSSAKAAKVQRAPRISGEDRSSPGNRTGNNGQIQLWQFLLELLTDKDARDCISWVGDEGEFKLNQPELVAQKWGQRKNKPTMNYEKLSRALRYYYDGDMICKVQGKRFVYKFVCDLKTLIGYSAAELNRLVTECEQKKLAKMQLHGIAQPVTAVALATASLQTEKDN
Summary of the method: as §1

ERG = target: T3, ERG (Homo sapiens, UniProt P11308 1-479)
T3 sequence: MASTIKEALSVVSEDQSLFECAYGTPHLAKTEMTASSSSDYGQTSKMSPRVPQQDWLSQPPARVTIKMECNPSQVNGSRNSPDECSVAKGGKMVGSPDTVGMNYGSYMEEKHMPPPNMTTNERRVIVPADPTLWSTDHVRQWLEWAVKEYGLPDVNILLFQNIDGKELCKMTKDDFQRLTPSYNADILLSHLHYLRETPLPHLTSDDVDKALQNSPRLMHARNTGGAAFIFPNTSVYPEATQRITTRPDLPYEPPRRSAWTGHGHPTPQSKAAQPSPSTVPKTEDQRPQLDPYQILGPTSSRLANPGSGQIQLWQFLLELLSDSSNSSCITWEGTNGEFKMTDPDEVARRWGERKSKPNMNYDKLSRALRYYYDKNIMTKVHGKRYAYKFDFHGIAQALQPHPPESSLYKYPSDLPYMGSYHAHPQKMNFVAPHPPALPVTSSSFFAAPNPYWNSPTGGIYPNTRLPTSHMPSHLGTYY
Summary of the method: as §1

ELF1 = ELF1 (Homo sapiens, UniProt P32519 1-619)
Summary of the method: as §1

EHF = target: T4, EHF (Homo sapiens, UniProt Q9NZC4 1-300)
T4 sequence: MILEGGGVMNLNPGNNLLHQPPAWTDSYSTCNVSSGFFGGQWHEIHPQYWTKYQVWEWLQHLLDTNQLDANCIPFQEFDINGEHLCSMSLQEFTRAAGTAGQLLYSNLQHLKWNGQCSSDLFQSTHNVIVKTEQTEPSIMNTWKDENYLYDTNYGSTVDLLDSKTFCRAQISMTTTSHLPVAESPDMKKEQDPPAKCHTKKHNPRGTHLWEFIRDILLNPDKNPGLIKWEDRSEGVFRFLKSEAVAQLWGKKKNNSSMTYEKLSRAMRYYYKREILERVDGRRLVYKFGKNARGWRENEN
Summary of the method: as §1

SPIB = SPIB (Homo sapiens, UniProt Q01892 1-262)
Summary of the method: as §1

FEV = target: T5, FEV (Homo sapiens, UniProt Q99581 1-238)
T5 sequence: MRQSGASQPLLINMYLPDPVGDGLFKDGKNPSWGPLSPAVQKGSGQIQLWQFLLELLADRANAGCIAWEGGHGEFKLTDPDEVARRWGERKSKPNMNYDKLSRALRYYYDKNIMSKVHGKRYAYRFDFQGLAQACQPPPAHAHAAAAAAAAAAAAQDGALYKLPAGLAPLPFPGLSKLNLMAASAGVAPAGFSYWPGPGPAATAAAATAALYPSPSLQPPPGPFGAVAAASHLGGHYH
Summary of the method: as §1

ETV5 = ETV5 (Homo sapiens, UniProt P41161 1-510)
Summary of the method: as §1

ELF4 = ELF4 (Homo sapiens, UniProt Q99607 1-663)
Summary of the method: as §1

ELK4 = target: T6, ELK4 (Homo sapiens, UniProt P28324-2 1-405)
T6 sequence: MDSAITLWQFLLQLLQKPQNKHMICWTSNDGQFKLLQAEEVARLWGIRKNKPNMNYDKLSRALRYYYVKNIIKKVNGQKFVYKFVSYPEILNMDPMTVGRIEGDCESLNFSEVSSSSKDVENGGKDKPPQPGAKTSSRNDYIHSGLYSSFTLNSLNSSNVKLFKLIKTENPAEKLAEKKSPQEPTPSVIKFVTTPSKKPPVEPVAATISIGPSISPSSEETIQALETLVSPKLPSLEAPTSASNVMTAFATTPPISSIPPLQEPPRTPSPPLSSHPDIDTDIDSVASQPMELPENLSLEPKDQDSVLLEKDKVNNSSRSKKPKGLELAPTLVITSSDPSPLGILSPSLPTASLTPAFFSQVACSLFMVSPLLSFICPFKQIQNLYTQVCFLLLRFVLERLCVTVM
Summary of the method: as §1

ELF4, sequence (Q99607 whole entry): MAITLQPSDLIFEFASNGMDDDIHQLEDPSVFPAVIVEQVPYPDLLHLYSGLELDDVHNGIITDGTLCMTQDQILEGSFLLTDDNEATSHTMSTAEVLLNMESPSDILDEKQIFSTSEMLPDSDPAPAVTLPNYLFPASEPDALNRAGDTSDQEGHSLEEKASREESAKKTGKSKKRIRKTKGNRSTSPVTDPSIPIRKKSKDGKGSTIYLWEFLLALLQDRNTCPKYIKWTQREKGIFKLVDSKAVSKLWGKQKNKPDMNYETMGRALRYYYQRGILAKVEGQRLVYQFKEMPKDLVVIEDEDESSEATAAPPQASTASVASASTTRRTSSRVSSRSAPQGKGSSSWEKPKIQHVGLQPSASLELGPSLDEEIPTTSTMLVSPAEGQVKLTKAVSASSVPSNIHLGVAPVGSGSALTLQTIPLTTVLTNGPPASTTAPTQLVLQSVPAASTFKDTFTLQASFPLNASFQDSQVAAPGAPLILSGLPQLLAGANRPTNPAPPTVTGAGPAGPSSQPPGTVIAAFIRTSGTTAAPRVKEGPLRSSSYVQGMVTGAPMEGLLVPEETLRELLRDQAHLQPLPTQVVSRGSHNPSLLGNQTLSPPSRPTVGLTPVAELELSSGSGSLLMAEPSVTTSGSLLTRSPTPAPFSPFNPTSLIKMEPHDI
SPIB, sequence (Q01892 whole entry): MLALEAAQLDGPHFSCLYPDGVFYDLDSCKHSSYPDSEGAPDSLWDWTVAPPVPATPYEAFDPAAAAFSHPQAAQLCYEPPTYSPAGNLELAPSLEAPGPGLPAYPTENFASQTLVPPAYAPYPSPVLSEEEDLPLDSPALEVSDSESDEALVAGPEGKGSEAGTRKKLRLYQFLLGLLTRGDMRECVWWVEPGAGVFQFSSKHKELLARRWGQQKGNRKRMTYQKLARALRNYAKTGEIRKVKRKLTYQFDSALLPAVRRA
ELF1, sequence (P32519 whole entry): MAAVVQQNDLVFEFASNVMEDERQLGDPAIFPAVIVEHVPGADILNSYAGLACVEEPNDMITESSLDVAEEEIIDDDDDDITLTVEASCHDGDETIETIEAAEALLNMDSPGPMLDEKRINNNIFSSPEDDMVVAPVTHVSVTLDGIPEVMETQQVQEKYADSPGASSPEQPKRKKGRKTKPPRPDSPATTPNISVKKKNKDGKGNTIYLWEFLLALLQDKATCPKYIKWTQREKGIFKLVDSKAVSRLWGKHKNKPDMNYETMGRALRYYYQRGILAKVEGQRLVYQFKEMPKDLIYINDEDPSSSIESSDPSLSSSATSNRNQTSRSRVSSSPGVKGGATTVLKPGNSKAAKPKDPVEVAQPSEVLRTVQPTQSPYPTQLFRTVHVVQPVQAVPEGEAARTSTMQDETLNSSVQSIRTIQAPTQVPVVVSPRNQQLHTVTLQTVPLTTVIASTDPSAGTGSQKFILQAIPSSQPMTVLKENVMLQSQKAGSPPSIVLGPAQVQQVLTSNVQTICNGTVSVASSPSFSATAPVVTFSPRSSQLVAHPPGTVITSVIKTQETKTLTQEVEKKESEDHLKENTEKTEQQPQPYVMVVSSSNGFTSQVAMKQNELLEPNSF
ETV5, sequence (P41161 whole entry): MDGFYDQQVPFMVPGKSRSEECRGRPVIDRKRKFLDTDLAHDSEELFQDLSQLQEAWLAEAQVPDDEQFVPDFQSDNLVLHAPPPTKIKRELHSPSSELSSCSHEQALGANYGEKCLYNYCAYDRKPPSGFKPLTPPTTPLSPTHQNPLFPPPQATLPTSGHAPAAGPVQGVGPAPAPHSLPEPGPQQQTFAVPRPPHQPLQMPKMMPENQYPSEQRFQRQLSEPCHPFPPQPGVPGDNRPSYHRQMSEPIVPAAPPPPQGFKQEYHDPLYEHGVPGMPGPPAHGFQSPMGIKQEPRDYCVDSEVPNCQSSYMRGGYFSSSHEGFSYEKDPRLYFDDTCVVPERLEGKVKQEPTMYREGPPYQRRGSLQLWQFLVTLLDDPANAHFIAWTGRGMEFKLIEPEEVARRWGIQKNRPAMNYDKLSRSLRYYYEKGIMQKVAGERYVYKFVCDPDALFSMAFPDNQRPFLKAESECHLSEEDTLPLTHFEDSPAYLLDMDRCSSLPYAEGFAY

Question: What does the source list for TCAAGT?
Answer: binding signal (ELK1): 1.14 fold enrichment (6-mer frequency, TF over GST control); binding signal (GABPA): 1.07 fold enrichment (6-mer frequency, TF over GST control); binding signal (ERG): 1.04 fold enrichment (6-mer frequency, TF over GST control); binding signal (ELF1): 1.02 fold enrichment (6-mer frequency, TF over GST control); binding signal (EHF): 1.12 fold enrichment (6-mer frequency, TF over GST control); binding signal (SPIB): 1.08 fold enrichment (6-mer frequency, TF over GST control); binding signal (FEV): 1.05 fold enrichment (6-mer frequency, TF over GST control); binding signal (ETV5): 1.07 fold enrichment (6-mer frequency, TF over GST control); binding signal (ELF4): 1.13 fold enrichment (6-mer frequency, TF over GST control); binding signal (ELK4): 1.19 fold enrichment (6-mer frequency, TF over GST control)
